Measurements taken from ChEMBL document CHEMBL4513216, “Probing the Open Global Health Chemical Diversity Library for Multistage-Active Starting Points for Next-Generation Antimalarials” (ACS Infect Dis, 2020).
Hit rate of the full screen: of about 69,000 compounds, about 8,600 (12%) showed an effect of 50% or more. The full list was thinned out, with strong results kept by preference.

System: Plasmodium berghei
Assay: Screen against P. berghei liver stage (PbLuc), transformed with Luciferase, at 10uM
Format: functional, HepG2
Conditions: tested at 10 uM

Structure (SMILES) | INHIBITION
O=C(Nc1ccc(CCN2CCOCC2)cc1)C1CC1 | 6.35%
COc1ccc2nnc(CCCC(=O)NCCc3ccccc3)n2n1 | -31%
NC(=O)c1cccc2nc([C@H]3CCN(Cc4ccccc4F)C3)[nH]c12 | 14.9%
Cc1nccn1-c1ncccc1NC(=O)CCOCC(C)C | 4.66%
CCc1cc(NCCNC(C)=O)nc(N2CCCC2)n1 | 48.2%
Cc1nnc(CCNC2CCN(c3ncnc4c(C)csc34)CC2)s1 | 61.8%
Cc1c(NC(=O)NCCO)cccc1OC1CCCC1 | -2.27%
c1csc(N2[C@H](Cn3cncn3)C[C@@H]3CNCC[C@@H]32)n1 | -86.4%
CC(C)c1sc(Br)nc1C(=O)NCc1ccco1 | -7.81%
Cc1cc(C2CCCN2Cc2cccc(C(=O)Nc3nccs3)c2)no1 (configuration not stated) | -30.7%
O=C(N1CCOCC1)[C@@]12CCO[C@@H]1CCN(CC1CCC1)C2 | 22.2%
Cc1cc(CN2CCN(C(=O)NCCc3csc(C)n3)CC2)on1 | -43.5%
Cc1ccsc1C(=O)N1CCC2(CC(C(=O)N(C)C(C)C)=NO2)C1 (configuration not stated) | 56.6%
CC(C)(C)NC(=O)CNc1ccc(Br)cn1 | 25.4%
CCOCC(=O)NC1(c2cccc(Br)c2)CC1 | 45.1%
Cc1nc(COc2ccc(OCC(N)=O)cc2)oc1C | -120%
Cc1nn(C)c(N2CCOCC2)c1CNCc1ccoc1C | -29.8%
COc1c(CNCc2ccc(C(=O)N(C)C(C)C)cc2)c(C)nn1C | 88.5%
COC(=O)CCC(=O)N1CCC2(CN(Cc3ccccc3F)C2)C1 | 22.4%
CN(C)CCN1CCCC12CCN(C(=O)c1ccco1)CC2 | -20.8%
CCC=C(C)C(=O)N1CSCC1C(=O)NC1=NCCS1 (configuration not stated) | 7.58%
O=C1CCC(c2nc(C3CCNCC3)no2)N1 (configuration not stated) | 55.8%
CCSc1ncc(-c2cc(C3CCC3)nc(N)c2C#N)cn1 | 48.5%

Structure (SMILES) | INHIBITION
CCCN1CCN(C(=O)c2cccnc2)CC1 | 64.7%
CC(C)N1CC[C@H]2[C@H](C[C@@H](Cn3cccn3)N2c2nccs2)C1 | 54.4%
Cc1cccc(-n2ncc3c2CCCC3NCC(C)(C)CO)c1C (configuration not stated) | 58.5%
Oc1ccc(Cl)cc1CNCc1cccc(C(F)(F)F)c1 | 27.4%
Cc1nc(C(=O)N2CCCC2c2c(C)nn(C)c2C)cs1 (configuration not stated) | 13.3%
Cc1cc(N2CCCC2c2nnc3n2CCCCC3)nc(C)n1 (configuration not stated) | 23.6%
CNC(=O)c1cc(NC(=O)NC2CC2)ccc1F | -0.514%
Cc1cc(Br)oc1C(=O)N1CCN(CC(N)=O)CC1 | 20.9%
Fc1ccc(CCN2CCC(c3nnc(-c4cccnc4)o3)CC2)cc1 | 35.3%
O=C(Cc1ccc(F)c(Br)c1)N1CCN(CCO)CC1 | 66.7%
COCC(=O)N1CC[C@@H](N2CCN(C)CC2)[C@@H]1Cc1ccccc1 | 41.6%
CC(C)CC(=O)N1CCN(C(=O)NC(C)C)CC2(CC(=O)N(C)C2)C1 (configuration not stated) | 34.4%
O[C@]1(c2ccccn2)CC[C@@H]2CN(Cc3cccc4ncccc34)C[C@@H]21 | 27.9%
CCOCC(O)CN1CCN(C(=O)Cc2cccc(C)c2)CC1 (configuration not stated) | -52.95%
Cc1nn(C)cc1C(=O)Nc1cccc(CN2CCC(CO)CC2)c1 | 44.2%
C[C@@H]1C(=O)NC[C@H]2CN(Cc3ccsc3)C[C@H]21 | 27.4%
NC(=O)c1cccc(CCNCc2cnc(-c3cccs3)s2)c1 | 74%
COC(=O)c1cc2n(n1)CCN(C(=O)c1csc(CN(C)C)n1)C2 | -4.96%
Cc1cnn(CC2CCCN2C(=O)c2cc(O)nc3ccccc23)c1 (configuration not stated) | -29.8%
Cn1c(C(N)=O)cc2c1CN(C(=O)C1CC(=O)N(C(C)(C)C)C1)CC2 (configuration not stated) | 48%
CC(C)(C)c1cnc(CN2CCC(NC(=O)CC3CCCC3)CC2)o1 | 28.7%
CC(CC(=O)Nc1ncn(CC(=O)N2CCCCCC2)n1)C1CC1 (configuration not stated) | -28.8%
Cn1nc(C2CNCCO2)cc1CCOc1cccc(C(F)(F)F)c1 (configuration not stated) | 37.8%

Structure (SMILES) | INHIBITION
CC(C)(C)Nc1nc(-c2cccnc2)c(-c2ccnc(NCCO)n2)s1 | 59%
Cn1cc(C(=O)N(Cc2ccco2)Cc2cccs2)ccc1=O | 34%
CC(=O)N1CC[C@@H]2O[C@@H](COCC(=O)N3CCCC3)CC[C@@H]21 | 52%
O=C1CC2(CNCCN(C(=O)Nc3ccccc3)C2)CN1 (configuration not stated) | 16.1%
Cc1ccccc1C1CCCN1Cc1nc2c(cnn2C)c(=O)[nH]1 (configuration not stated) | -52.5%
Cc1cc(C)n(CC2CCCCN2CCC(=O)Nc2cc(C)on2)n1 (configuration not stated) | 12.7%
CCn1ccnc1CN1CCCC1Cn1cc(C)cn1 (configuration not stated) | -53.5%
CNC(=O)[C@@]12CCO[C@@H]1CCN(S(=O)(=O)c1ccccc1)C2 | 42.7%
c1cc(CN2CC[C@@H]3CN(c4cncnc4)C[C@@H]3C2)ccn1 | 27.6%
Cc1ccc(C(=O)NCCCN(C(C)C)S(C)(=O)=O)c(=O)[nH]1 | -8.97%
CC(=O)Nc1cccc(CN2CCN(C3=NCC(C)(C)S3)CC2)c1 | 42.1%
CCOc1cc(Cl)ccc1CNC(=O)N(C)CC(C)(C)O | 25.2%
CCn1ncc(CN2CCN(C(=O)Cn3cc(Br)c(C)n3)CC2)c1C | 34%
CC(C)N1CC2(CCCN(c3ccccn3)C2)CCC1=O (configuration not stated) | -9.18%
COCC(O)CN1CCC(NC(=O)c2ccccc2Cl)CC1 (configuration not stated) | 19.6%
Cc1cc(C)n(CC2CN(Cc3cccc(C#N)c3)CCO2)n1 (configuration not stated) | -8.11%
OCCNc1nccc(-c2c[nH]nc2-c2cccnc2)n1 | 15.9%
COc1ccc(CN2C[C@@H]3CN(C(=O)[C@H]4CCCO4)C[C@@H]3C2=O)cc1 | -43%
CNC(=O)[C@@H]1C[C@H]2CN(Cc3c(C)noc3C)C[C@H]2N1C(C)C | 83.8%
CCOc1ccc2nc(CN3CCC(CN)C3)ccc2c1 (configuration not stated) | 57.5%
Cc1cnc(CCN(C)C(=O)c2ccc(O)nc2C)s1 | 60.2%
